Assays:
PAI-1 wild type, active [1] = target: T1, PAI-1 wild type, active (human, UniProt P05121 24-402); assay: branched SELEX with high-throughput sequencing; PAI-1 immobilised on monoclonal anti-PAI-1 antibody mAb-1; HBS (10 mM HEPES pH 7.4, 140 mM NaCl), 2 mM MgCl2, 2 mM CaCl2, 0.1% BSA; RNA pool 100 nM; PAI-1 captured on antibody-coated wells; 45 min; binding temperature not stated (PAI-1 capture at room temperature); high values mean tight binding; details: protein: recombinant; tags: N-terminal His6; structured_RNA; 2'-F pyrimidines
PAI-1 wild type, active [2] = target: T1, PAI-1 wild type, active; assay: branched SELEX with high-throughput sequencing; PAI-1 immobilised on polyclonal anti-PAI-1 antibody; HBS (10 mM HEPES pH 7.4, 140 mM NaCl), 2 mM MgCl2, 2 mM CaCl2, 0.1% BSA; RNA pool 100 nM; PAI-1 captured on antibody-coated wells; 45 min; binding temperature not stated (PAI-1 capture at room temperature); high values mean tight binding; details: protein: recombinant; tags: N-terminal His6; structured_RNA; 2'-F pyrimidines
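Further: Pool frequency after one selection round with this target divided by frequency before selection.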

T1 sequence (P05121 24-402): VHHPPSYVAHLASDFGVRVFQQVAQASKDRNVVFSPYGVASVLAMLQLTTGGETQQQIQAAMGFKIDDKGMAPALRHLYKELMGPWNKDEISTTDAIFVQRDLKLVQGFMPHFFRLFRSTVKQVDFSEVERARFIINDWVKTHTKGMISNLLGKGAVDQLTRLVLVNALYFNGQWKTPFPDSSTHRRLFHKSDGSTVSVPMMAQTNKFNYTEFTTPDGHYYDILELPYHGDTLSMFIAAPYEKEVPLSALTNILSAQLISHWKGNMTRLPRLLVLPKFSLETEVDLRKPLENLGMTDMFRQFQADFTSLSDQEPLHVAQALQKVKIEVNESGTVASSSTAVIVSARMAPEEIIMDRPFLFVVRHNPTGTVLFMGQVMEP

## GGGGCCACCAACGACAUUUGUCAACCGAUCACGCUUAUAGAGCGACCACGUAGGUUGAUAUAAAUAGUGCCCAUGGAUC
PAI-1 wild type, active [1]
  binding signal: 5.14 enrichment factor

## GGGGCCACCAACGACAUUCCAAGAUCACUUGGACCGUGUAUUAAGUACAGUUCGUUGAUAUAAAUAGUGCCCAUGGAUC
PAI-1 wild type, active [1]
  binding signal: 4.62 enrichment factor

## GGGGCCACCAACGACAUUAACAACCCGUAGACGUCAUCGUCGAUCGCGUUAGUGUUGAUAUAAAUAGUGCCCAUGGAUC
PAI-1 wild type, active [1]
  binding signal: 1.35 enrichment factor

## GGGGCCACCAACGACAUUUCACACUGUAAGGCCAUGUGCCGACUAGAAAUUGCGUUGAUAUAAAUAGUGCCCAUGGAUC
PAI-1 wild type, active [2]
  binding signal: 0.84 enrichment factor
PAI-1 wild type, active [1]
  binding signal: 0.55 enrichment factor

## GGGGCCACCAACGACAUUGAACUUGUAGUACCUGUAUUGGGUAUGACCUCAGUGUUGAUAUAAAUAGUGCCCAUGGAUC
PAI-1 wild type, active [2]
  binding signal: 1.61 enrichment factor

## GGGGCCACCAACGACAUUGACCCAUCUCGCGUUUCCGGGAUGACUAGUAGAAUGUUGAUAUAAAUAGUGCCCAUGGAUC
PAI-1 wild type, active [2]
  binding signal: 0.56 enrichment factor

## GGGGCCACCAACGACAUUUACCGUCUGGGUAACCUUGUACGAUAGUACAGUUCGUUGAUAUAAAUAGUGCCCAUGGAUC
PAI-1 wild type, active [2]
  binding signal: 1.31 enrichment factor
PAI-1 wild type, active [1]
  binding signal: 1.53 enrichment factor

## GGGGCCACCAACGACAUUAUACAGCCGAUCAUGUCACGUAGGCUGUGAUUAACGUUGAUAUAAAUAGUGCCCAUGGAUC
PAI-1 wild type, active [2]
  binding signal: 0.58 enrichment factor
PAI-1 wild type, active [1]
  binding signal: 0.81 enrichment factor

## GGGGCCACCAACGACAUUUGCAAUUUAUGCAACCUUAGCGGAUUCGCUAGUUCGUUGAUAUAAAUAGUGCCCAUGGAUC
PAI-1 wild type, active [1]
  binding signal: 3.88 enrichment factor

From paper PMC4666376, “Characterisation of aptamer–target interactions by branched selection and high-throughput sequencing of SELEX pools”
